# Assay results published in PubChem BioAssay AID504847 (National Center for Advancing Translational Sciences (NCATS), 2011).
# Screen size: about 400,000 compounds; about 3,700 (0.93%) were called active. Inconclusive results (about 3%) are left out. Calls come from the whole dose curve; as a rule, active = well fitted inhibition curve with a large enough effect; inconclusive = small, poorly fitted or top-dose-only effect, or another doubt; inactive = no such curve, though single readings can be large or run the other way. The sample as a whole holds a higher share of actives than the screen did.
# Molecular target: Vitamin D3 receptor (Homo sapiens) (UniProt P11473)
# Experiment: Inhibitors of the vitamin D receptor (VDR): qHTS
# Conditions: VDR-SRC2-3 peptide fluorescence polarization, 2 h; max response, negative = inhibition: stronger effect = lower value
# Method in brief: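 Fluorescence polarization assay measuring small-molecule disruption of VDR binding to the coregulator peptide SRC2-3. Compounds were pin-transferred (23 nl) into the reagent mix and incubated 2 h at room temperature before reading.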
# % is set by controls: 0 for no effect and ±100 for the full control effect; potency is the fitted concentration of half-maximal effect.
# Vitamin D3 receptor (Homo sapiens), sequence (P11473 whole entry, looked up): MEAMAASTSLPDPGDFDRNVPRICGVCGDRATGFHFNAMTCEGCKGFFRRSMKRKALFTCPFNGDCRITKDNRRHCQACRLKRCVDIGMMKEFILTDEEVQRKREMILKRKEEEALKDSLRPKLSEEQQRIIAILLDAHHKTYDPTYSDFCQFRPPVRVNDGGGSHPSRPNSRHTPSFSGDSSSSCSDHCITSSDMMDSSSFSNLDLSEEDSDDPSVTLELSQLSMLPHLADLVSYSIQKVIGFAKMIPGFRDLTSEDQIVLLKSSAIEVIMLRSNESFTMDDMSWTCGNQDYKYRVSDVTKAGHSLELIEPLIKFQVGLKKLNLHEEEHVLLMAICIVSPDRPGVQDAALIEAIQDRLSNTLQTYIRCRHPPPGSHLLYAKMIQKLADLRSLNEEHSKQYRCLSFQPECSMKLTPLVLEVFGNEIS
SMILES,"max response, negative = inhibition",Potency
COc1ccc(CCNC(=O)CCCCn2c(=O)c3ccccc3n(Cc3ccccc3)c2=O)cc1OC,-5.56% (inactive),
Cc1ccc(NC(=S)NCCc2ccc(Cl)cc2)c(C)c1,2.39% (inactive),
CN(C)c1ccc(/C=N/NC(=O)C(O)c2ccc(Br)cc2)cc1 (centres undefined),5.61% (inactive),
Cc1ccc(Cn2cc(CCC(=O)NCc3ccc(OC(C)C)cc3)c3ccccc32)cc1,7.91% (inactive),
CCOCCn1ccc2c(OCC(=O)NCc3ccc(C)cc3)cccc2c1=O,10.6% (inactive),
COc1ccc(NC(=O)CSc2nc3ncccc3[nH]2)c(OC)c1,22.9% (inactive),
Cn1c(N)c(C(=O)COC(=O)/C=C/c2cccc(C(F)(F)F)c2)c(=O)n(C)c1=O,8.93% (inactive),
Cc1ccccc1NC(=O)Cn1c(=O)n(CCc2ccccc2)c(=O)c2ccccc21,-10.9% (inactive),
Cc1c(S(=O)(=O)O)oc2c1C(=O)C(=O)c1c-2ccc2c1CCCC2(C)C,,8.91 µM (active)
COc1ccccc1NC(=O)[C@H](COCc1ccccc1)NC(=O)OC(C)(C)C,6.86% (inactive),
O=C(c1ccc2c(=O)n(Cc3ccco3)c(=S)[nH]c2c1)N1CCCC1,-15.6% (inactive),
Cc1cc(NC(=O)CSc2ncc(C(=O)Nc3ccc(Cl)cc3)c(=O)n2C)no1,4.19% (inactive),
COc1ccc(CCN2C(=O)C(C)=C(C)C2=O)cc1OC,-14.3% (inactive),
O=C1/C(=C\c2ccc(O)cc2)CCC1CNc1ccc(Cl)cc1 (centres undefined),,79.4 µM (active)
CCOC(=O)c1cc2c(=O)n3ccccc3nc2n(CC2CCCO2)c1=NC(=O)c1ccccc1F (centres undefined),-16% (inactive),
CCOC(=O)c1c(NC(=O)c2ccc(S(=O)(=O)N(CC)CC)cc2)sc2c1CCCCC2,-15.3% (inactive),
CCc1nnc(NC(=O)C2CC(=O)N(c3ccc4c(c3)OCCO4)C2)s1 (centres undefined),,56.2 µM (active)
Cc1ccc(-n2c(N)c(C(=O)N3CCOCC3)sc2=S)c(C)c1,,79.4 µM (active)
CC1=C(c2ccc(F)cc2)S(=O)(=O)N=C1N1CCC(C(=O)NCCc2ccccc2C)CC1,9.29% (inactive),
Cc1cccc(C=CC(=O)c2ccc(Cl)cc2)c1,,20 µM (active)
O=C(NCc1ccccc1)c1ccc2c(c1)nc1n2CCCCC1,12.2% (inactive),

SMILES,"max response, negative = inhibition",Potency
C#CCOc1ccccc1/C=C1/C(=O)ON=C1C,-13.5% (inactive),
CC(=O)NCC(O)c1ccc([N+](=O)[O-])cc1 (centres undefined),-16.9% (inactive),
C/C(Nc1ccc2oc(=O)ccc2c1)=C1/C(=O)CC2[C@@H]1C2(C)C (some centres undefined),-29.7% (inactive),
Oc1c(Cl)cc(Cl)c(Cl)c1Cc1c(O)c(Cl)cc(Cl)c1Cl,,44.7 µM (active)
CC(C)[C@@H](NC(=O)OC(C)(C)C)C(=O)NCC1CCC(C(=O)N[C@@H](Cc2ccccc2)C(=O)O)CC1 (some centres undefined),-5.18% (inactive),
CCCCS(=O)(=O)c1oc(-c2cccs2)nc1S(=O)(=O)c1ccccc1,,10 µM (active)
OCCN1CCN(CC/C=C2\c3ccccc3Sc3ccc(C(F)(F)F)cc32)CC1,-15.9% (inactive),
NCCCNC(=S)NCCCN(Cc1ccc(Cl)cc1)c1ccc(Br)cn1,-24.7% (inactive),
COc1ccccc1CNC(=O)c1ccc(-n2c(C)cc3c2CCCC3)cc1,13.6% (inactive),
O=C(Cn1cnc2c(OCc3ccccc3)ncnc21)NCc1nc2ccccc2[nH]1,,79.4 µM (active)
CCc1ccccc1N1CC(c2nc3ccccc3n2CCCCOc2ccccc2)CC1=O (centres undefined),13.5% (inactive),
CCc1nn(CC(=O)Nc2cccc(C)c2C)c(=O)c2cc3sccc3n12,-8.74% (inactive),
C[C@@H]1C[C@H]2[C@@H]3C[C@H](F)C4=CC(=O)C=C[C@@]4(C)[C@]3(F)[C@H](O)C[C@]2(C)[C@@]1(O)C(=O)CO,-2.08% (inactive),
O=Cc1cn(-c2ccccc2)nc1-c1ccccn1,0.792% (inactive),
Cc1cc(C)cc(NS(=O)(=O)c2cc3c(cc2C)NC(=O)CO3)c1,-6.49% (inactive),
CC(=O)N1CCN(C(=O)c2cc(-c3ccc(C)o3)nc3ccccc23)CC1,-3.82% (inactive),
O=C(/C=C/Sc1ncn[nH]1)c1ccc(Cl)cc1,,39.8 µM (active)
Cc1cccc(-n2ccnc2SCC(=O)Nc2cccc3ccccc23)c1C,21% (inactive),
COc1ccccc1-c1nc(N2CCN(C)CC2)c2ccccc2n1,-9.82% (inactive),
Cc1ccc(N2CC(c3nnc(Cc4ccccc4Cl)o3)CC2=O)cc1 (centres undefined),0.444% (inactive),
CCOC(=O)NNc1cc(C(F)(F)F)ccn1,-1.56% (inactive),

SMILES,"max response, negative = inhibition",Potency
COc1ccc(CCNC(=O)CCCCn2c(=O)c3ccccc3n(Cc3ccccc3C)c2=O)cc1OC,7.91% (inactive),
CC(=O)N1c2ccc(S(=O)(=O)N3CCCCCC3)cc2CC1C(=O)NCc1ccccc1C (centres undefined),5.71% (inactive),
O=C(CN1CCOCC1)Nc1cccc([N+](=O)[O-])c1,-1.57% (inactive),
COc1ccc(CNC(=O)C2CCN(C(=O)c3ccco3)CC2)cc1,3.03% (inactive),
COc1ccc(-c2nc(CN3CCC(C(=O)NCc4ccccc4)CC3)c(C)o2)cc1OC,-18.6% (inactive),
CCC(=O)N1CCc2cc(Br)cc(S(=O)(=O)CCC(=O)NCc3ccccc3OC)c21,-6.5% (inactive),
CCOC(=O)N1CCc2c(sc(NCc3cccc(F)c3)c2C(=O)Nc2ccccc2OCC)C1,-13.2% (inactive),
COc1ccc(CS(=O)/C(Cl)=C(/Cl)C(=O)Nc2ccc(OC)nc2)cc1 (centres undefined),,20 µM (active)
Cc1cccc(NC(=O)CSc2ncc(-c3ccccc3)[nH]2)c1C,-15.6% (inactive),
Cc1ccccc1NC(=O)CSC(=O)c1ccccc1,,79.4 µM (active)
CC1(C)OC2CO[C@]3(COS(N)(=O)=O)OC(C)(C)OC3C2O1 (some centres undefined),-14.1% (inactive),
Cc1nn2c(=O)cc(COC(=O)c3cccc(NC(=O)COc4ccccc4Cl)c3)nc2s1,9.23% (inactive),
Cc1ccc(C2C=C(c3ccc(Cl)cc3)Nc3nc(NC(=O)CCC(=O)O)nn32)cc1 (centres undefined),-1.64% (inactive),
CCOc1ccc(N(CC)C(=O)c2noc3c2COc2ccc(C)cc2-3)cc1,8.55% (inactive),
C=C(C(C)=O)C(O)c1cccs1 (centres undefined),-7.76% (inactive),
Cc1ccccc1NC(=O)Cn1c(=O)n(CCCCC(=O)NCc2ccccc2Cl)c(=O)c2ccccc21,-9.56% (inactive),
CCOC(=O)c1nnn(CC(=O)NC(=O)Nc2ccccc2F)c1C(=O)OCC,1.08% (inactive),
Cc1c(Br)cc(C(=O)N2CCCCCC2)c(C)c1C,-2.34% (inactive),
Cc1cc(-c2ccc(C)c(S(=O)(=O)N3c4ccccc4CC3C)c2)on1 (centres undefined),9.78% (inactive),
Cc1cccc(OCCCC(=O)Nc2sc3c(c2C(N)=O)CCC(C)C3)c1 (centres undefined),0.722% (inactive),
CC(C)n1cnc2c(NCc3ccccc3)cc(OCC3CCN(C)CC3)cc21,,50.1 µM (active)

SMILES,"max response, negative = inhibition",Potency
COC(=O)c1nc(NC(=O)c2ccccc2)n[nH]1,-20% (inactive),
COc1ccc(OCc2n[nH]c(=S)n2N)cc1,,35.5 µM (active)
CCOC(=O)C1Sc2[nH]c(=O)sc2C(c2ccc(Cl)cc2)C1C(=O)OCC (centres undefined),,79.4 µM (active)
CCOC(=O)c1c(NC(=O)CSc2nccc(=O)[nH]2)sc(C)c1C,-12.3% (inactive),
Cc1ccc(C(=O)Nc2c(C(=O)NC(C)(C)C)oc3ccccc23)cc1,12.7% (inactive),
COc1ccc(-c2nc3scc(CCNS(=O)(=O)c4cc(F)ccc4OC)n3n2)cc1OC,0.564% (inactive),
CCN(CCCNC(=O)c1cc2cc3cc(OC)ccc3nc2s1)c1ccccc1,-7.19% (inactive),
CCOC(=O)c1c(NC(=O)Cc2coc3ccc(CC)cc23)sc2c1CCC2,2.49% (inactive),
O=c1cc(O)c(-c2cccc(C(F)(F)F)c2)c(Cl)[nH]1,13.8% (inactive),
O=C(CSc1nnc(-c2ccccc2F)o1)Nc1cccc(C(F)(F)F)c1,-10.5% (inactive),
Cc1ccc(C(=O)Nc2ccc3[nH]c(=O)c(=O)[nH]c3c2)cc1,-3.19% (inactive),
CCOc1ccc(NC(=O)CN(Cc2ccccc2)S(=O)(=O)c2ccc(Cl)cc2)cc1,3.79% (inactive),
CC1CCCN(C(=O)c2cc(-c3ccco3)nc3ccccc23)C1 (centres undefined),,35.5 µM (active)
C=CC(=O)c1ccc2ccccc2c1,,1.78 µM (active)
COc1ccc(-c2cc(=O)oc3cc(OCC(=O)N[C@@H](Cc4c[nH]c5ccccc45)C(=O)O)ccc23)cc1,-24.6% (inactive),
O=C(Cn1c(=O)n(-c2ccc(F)cc2)c(=O)c2sc3ccccc3c21)NC1CCCC1,8.11% (inactive),
Cc1ccc(-c2nn3c(=O)cc(CN4CCN(S(=O)(=O)c5ccc(Cl)cc5)CC4)nc3s2)cc1,6.31% (inactive),
CCOC(=O)c1cc2c(=O)n3ccccc3nc2n(CC2CCCO2)c1=NC(=O)c1ccc(C(C)(C)C)cc1 (centres undefined),-4.97% (inactive),
COc1ccc(Cl)cc1NC(=O)c1sc2nc3c(cc2c1N)CN(C)CC3,-1.58% (inactive),
O=C(c1ccc2c(c1)C(=O)N(c1ccc(Cl)cc1)C2=O)N1CCN(c2ccccn2)CC1,-2.28% (inactive),
N#Cc1c(C(F)(F)F)cc(-c2ccc(Cl)cc2)nc1SCC(=O)O,-2.18% (inactive),
